Results filed as inconclusive are left out. Calls of active or inactive are those of the source. The calls were made as follows: active = hit-call score of the fitted dose curve at least 0.9, where 1 is the maximum; inconclusive = response in the unintended direction; inactive = score below 0.9.
How the values were obtained:
[1] = target: Estrogen receptor beta (Homo sapiens) (UniProt Q92731); assay: ATG_hERb_XSP1: Attagene TRANS-FACTORIAL Multi-Species (XSP1) HepG2 Assay for human Estrogen Receptor (ESR2) (AID 2283788)
Estrogen receptor beta (Homo sapiens), sequence (Q92731 whole entry, looked up, the tested form may be a part): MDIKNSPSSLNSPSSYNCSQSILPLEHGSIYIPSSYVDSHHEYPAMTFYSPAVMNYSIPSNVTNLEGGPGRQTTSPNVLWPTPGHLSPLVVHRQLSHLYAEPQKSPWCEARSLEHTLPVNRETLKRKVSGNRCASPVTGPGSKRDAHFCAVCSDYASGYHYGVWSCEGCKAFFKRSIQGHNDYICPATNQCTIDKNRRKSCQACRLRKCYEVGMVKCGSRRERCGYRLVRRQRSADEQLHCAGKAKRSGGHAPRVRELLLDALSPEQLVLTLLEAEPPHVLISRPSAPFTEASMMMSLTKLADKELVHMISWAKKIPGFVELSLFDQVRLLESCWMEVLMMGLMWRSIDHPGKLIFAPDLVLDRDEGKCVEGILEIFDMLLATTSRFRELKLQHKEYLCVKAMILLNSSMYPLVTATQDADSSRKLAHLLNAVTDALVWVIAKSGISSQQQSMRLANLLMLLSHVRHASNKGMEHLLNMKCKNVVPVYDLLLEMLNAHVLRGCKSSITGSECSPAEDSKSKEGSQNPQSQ
Summary of the method: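 Measured endpoint is transcriptional gain of signal from a GAL4-UAS reporter controlled by chimeric ERβ in HepG2 liver cells. Exposure lasts 24 h alongside 3 nM 6-alpha-fluorotestosterone, with DMSO as negative control.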

[2] = target: GAL4 Transcription Factor (Internal Marker), GAL4 (gene 855828) (UniProt P04386); assay: ATG_GAL4_XSP1: Attagene TRANS-FACTORIAL Multi-Species (XSP1) HepG2 Assay for GAL4 Transcription Factor (Internal Marker) (AID 2283789)
GAL4 Transcription Factor (Internal Marker), GAL4 (gene 855828), sequence (P04386 whole entry, looked up, the tested form may be a part): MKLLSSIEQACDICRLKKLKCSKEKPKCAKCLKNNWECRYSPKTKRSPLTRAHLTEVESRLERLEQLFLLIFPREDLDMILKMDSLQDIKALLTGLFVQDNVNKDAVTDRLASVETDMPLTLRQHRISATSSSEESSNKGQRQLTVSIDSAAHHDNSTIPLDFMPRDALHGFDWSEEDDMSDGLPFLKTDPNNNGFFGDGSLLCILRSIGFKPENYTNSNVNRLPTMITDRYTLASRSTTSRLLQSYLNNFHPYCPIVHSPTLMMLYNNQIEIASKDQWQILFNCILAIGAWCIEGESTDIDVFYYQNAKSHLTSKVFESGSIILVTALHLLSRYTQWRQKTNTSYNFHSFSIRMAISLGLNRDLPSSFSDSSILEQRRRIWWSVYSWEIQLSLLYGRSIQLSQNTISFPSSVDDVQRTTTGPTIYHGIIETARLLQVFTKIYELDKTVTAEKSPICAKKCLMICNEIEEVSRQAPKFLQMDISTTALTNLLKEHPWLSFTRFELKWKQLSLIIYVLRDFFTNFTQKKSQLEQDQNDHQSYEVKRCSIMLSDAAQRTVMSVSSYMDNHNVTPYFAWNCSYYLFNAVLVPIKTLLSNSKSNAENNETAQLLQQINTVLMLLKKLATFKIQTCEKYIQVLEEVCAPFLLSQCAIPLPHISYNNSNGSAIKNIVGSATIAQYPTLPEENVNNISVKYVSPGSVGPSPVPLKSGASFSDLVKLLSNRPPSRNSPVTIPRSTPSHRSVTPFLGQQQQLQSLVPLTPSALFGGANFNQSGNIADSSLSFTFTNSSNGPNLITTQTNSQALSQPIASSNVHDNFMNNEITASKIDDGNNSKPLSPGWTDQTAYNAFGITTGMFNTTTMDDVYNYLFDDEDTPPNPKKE
Summary of the method: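 HepG2 cells transiently transfected with multiplexed GAL4-UAS reporter units were exposed for 24 h with 3 nM 6-alpha-fluorotestosterone present. Reporter mRNA was quantified by RT-PCR, FAM labelling, HpaI digestion and capillary electrophoresis; background-control readout, gain-of-signal versus DMSO.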

[3] = ATG_M_06_XSP1: Attagene TRANS-FACTORIAL Multi-Species (XSP1) HepG2 Assay for M06 Transcription Factor (Internal Marker) (AID 2283790)
Summary of the method: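 Transfected HepG2 multi-reporter system treated 24 h in the presence of 3 nM 6-alpha-fluorotestosterone. The M06 internal marker transcript was quantified by RT-PCR with capillary electrophoresis as a background control, and gain of signal was scored versus DMSO.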

[4] = ATG_M_61_XSP1: Attagene TRANS-FACTORIAL Multi-Species (XSP1) HepG2 Assay for M61 Transcription Factor (Internal Marker) (AID 2283797)
Summary of the method: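 HepG2 cells transiently transfected with multiplexed GAL4-driven reporter units, dosed 24 h with 3 nM 6-alpha-fluorotestosterone present. Reporter mRNA quantified by RT-PCR, 6-FAM labelling, HpaI digestion and capillary electrophoresis; internal-marker background control, gain of signal versus DMSO.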

[5] = ATG_M_32_XSP1: Attagene TRANS-FACTORIAL Multi-Species (XSP1) HepG2 Assay for M32 Transcription Factor (Internal Marker) (AID 2283799)
Summary of the method: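 HepG2 cells transiently transfected with multi-species TRANS reporter units, dosed 24 h with 3 nM 6-alpha-fluorotestosterone present. Internal-marker reporter mRNA quantified by RT-PCR and capillary electrophoresis; positive-direction fit versus DMSO.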

[6] = target: Peroxisome proliferator-activated receptor gamma (Homo sapiens) (UniProt P37231); assay: ATG_hPPARg_XSP1: Attagene TRANS-FACTORIAL Multi-Species (XSP1) HepG2 Assay for human Peroxisome Proliferator-activated Receptor gamma (PPARg) (AID 2283800)
Peroxisome proliferator-activated receptor gamma (Homo sapiens), sequence (P37231 whole entry, looked up, the tested form may be a part): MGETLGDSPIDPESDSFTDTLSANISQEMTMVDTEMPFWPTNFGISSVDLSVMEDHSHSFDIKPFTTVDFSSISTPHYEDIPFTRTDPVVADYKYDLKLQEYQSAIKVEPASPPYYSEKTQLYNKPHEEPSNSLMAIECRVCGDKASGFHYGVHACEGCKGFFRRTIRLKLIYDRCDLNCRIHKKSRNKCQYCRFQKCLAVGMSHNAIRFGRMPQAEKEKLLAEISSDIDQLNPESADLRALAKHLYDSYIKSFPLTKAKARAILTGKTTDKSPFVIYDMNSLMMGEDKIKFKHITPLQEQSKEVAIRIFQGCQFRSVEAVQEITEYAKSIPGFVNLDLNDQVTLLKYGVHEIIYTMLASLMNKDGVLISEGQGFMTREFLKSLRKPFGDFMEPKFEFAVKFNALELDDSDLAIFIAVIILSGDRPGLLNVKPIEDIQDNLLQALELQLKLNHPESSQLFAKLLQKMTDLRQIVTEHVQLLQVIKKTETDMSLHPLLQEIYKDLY
Summary of the method: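 HepG2 cells transiently transfected with GAL4-UAS reporter units carrying chimeric NR-Gal4 proteins; 3 nM 6-alpha-fluorotestosterone present. After 24 h dosing, reporter mRNA quantified by RT-PCR and capillary electrophoresis; gain of signal relative to DMSO.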

[7] = test system: zebrafish Peroxisome Proliferator-activated Receptor gamma (PPARg), gene 557037; assay: ATG_zfPPARg_XSP1: Attagene TRANS-FACTORIAL Multi-Species (XSP1) HepG2 Assay for zebrafish Peroxisome Proliferator-activated Receptor gamma (PPARg) (AID 2283801)
Summary of the method: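 HepG2 cells transiently transfected with GAL4-UAS reporter units including a zebrafish PPARg–GAL4 chimera, dosed 24 h with 3 nM 6-alpha-fluorotestosterone present. Reporter mRNA quantified by RT-PCR, FAM labelling, HpaI digestion and capillary electrophoresis; induction versus DMSO.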

[8] = target: mouse Peroxisome Proliferator-activated Receptor gamma (PPARg), Pparg (gene 19016) (UniProt P37238); assay: ATG_mPPARg_XSP1: Attagene TRANS-FACTORIAL Multi-Species (XSP1) HepG2 Assay for mouse Peroxisome Proliferator-activated Receptor gamma (PPARg) (AID 2283802)
mouse Peroxisome Proliferator-activated Receptor gamma (PPARg), Pparg (gene 19016), sequence (P37238 whole entry, looked up, the tested form may be a part): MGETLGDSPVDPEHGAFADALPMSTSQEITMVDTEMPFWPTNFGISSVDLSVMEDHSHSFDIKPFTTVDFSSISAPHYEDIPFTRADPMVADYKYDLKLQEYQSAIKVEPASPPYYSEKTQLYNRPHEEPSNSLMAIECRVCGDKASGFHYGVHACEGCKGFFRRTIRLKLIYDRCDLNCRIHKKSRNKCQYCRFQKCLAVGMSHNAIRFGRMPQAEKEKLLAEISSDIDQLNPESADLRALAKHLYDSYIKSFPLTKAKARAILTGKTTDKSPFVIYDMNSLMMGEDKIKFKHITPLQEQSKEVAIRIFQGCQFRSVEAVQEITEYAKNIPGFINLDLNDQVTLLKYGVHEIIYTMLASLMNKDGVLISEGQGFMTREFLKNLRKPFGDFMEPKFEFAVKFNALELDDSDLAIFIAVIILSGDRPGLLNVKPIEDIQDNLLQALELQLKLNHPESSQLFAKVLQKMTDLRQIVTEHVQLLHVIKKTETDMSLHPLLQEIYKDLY
Summary of the method: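 HepG2 cells transiently transfected with GAL4-UAS reporter units driven by mouse PPARg–GAL4 chimera; 3 nM 6-alpha-fluorotestosterone present. After 24 h dosing, reporter mRNA quantified by RT-PCR, fluorescent labelling and capillary electrophoresis; gain of signal versus DMSO.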

[9] = target: Nuclear receptor subfamily 1 group I member 2 (Mus musculus) (UniProt O54915); assay: ATG_mPXR_XSP1: Attagene TRANS-FACTORIAL Multi-Species (XSP1) HepG2 Assay for mouse Pregnane X Receptor (PXR) (AID 2283803)
Nuclear receptor subfamily 1 group I member 2 (Mus musculus), sequence (O54915 whole entry, looked up, the tested form may be a part): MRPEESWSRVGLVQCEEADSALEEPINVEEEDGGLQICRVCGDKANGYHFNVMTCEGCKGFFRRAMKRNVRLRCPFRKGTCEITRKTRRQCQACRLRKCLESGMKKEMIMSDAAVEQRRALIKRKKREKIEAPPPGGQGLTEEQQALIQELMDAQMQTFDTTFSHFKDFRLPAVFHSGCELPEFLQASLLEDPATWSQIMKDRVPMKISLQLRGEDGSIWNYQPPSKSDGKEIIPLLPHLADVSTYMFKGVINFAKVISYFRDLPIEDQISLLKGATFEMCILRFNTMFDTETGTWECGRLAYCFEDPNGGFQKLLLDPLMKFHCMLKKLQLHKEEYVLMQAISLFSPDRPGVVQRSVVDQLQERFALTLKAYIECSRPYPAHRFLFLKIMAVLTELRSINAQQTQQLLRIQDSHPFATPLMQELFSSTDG
Summary of the method: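 Transiently transfected HepG2 cells expressing a receptor-Gal4 chimera drive a GAL4-UAS reporter; 3 nM 6-alpha-fluorotestosterone included. Reporter mRNA read 24 h post-dose by RT-PCR and capillary electrophoresis; gain of signal relative to DMSO.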

[10] = target: human Thyroid hormone Receptor alpha (TRa), THRA (gene 7067) (UniProt P10827); assay: ATG_hTRa_XSP1: Attagene TRANS-FACTORIAL Multi-Species (XSP1) HepG2 Assay for human Thyroid hormone Receptor alpha (TRa) (AID 2283805)
human Thyroid hormone Receptor alpha (TRa), THRA (gene 7067), sequence (P10827 whole entry, looked up, the tested form may be a part): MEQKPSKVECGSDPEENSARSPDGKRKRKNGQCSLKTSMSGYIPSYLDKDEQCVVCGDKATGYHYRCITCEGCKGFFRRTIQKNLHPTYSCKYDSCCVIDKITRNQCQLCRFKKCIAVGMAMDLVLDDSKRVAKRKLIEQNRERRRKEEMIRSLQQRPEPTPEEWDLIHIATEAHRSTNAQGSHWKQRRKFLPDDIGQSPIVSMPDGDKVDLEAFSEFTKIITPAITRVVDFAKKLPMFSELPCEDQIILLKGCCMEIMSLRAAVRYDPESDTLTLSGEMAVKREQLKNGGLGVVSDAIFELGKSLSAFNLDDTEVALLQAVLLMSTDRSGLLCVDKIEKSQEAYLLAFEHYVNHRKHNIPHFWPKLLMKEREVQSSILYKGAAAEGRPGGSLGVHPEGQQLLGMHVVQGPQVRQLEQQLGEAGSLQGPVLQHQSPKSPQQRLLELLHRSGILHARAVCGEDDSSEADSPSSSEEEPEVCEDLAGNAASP
Summary of the method: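 HepG2 cells transiently transfected with GAL4-UAS reporter units expressing chimeric NR-Gal4 proteins, dosed 24 hours with 3 nM 6-alpha-fluorotestosterone present. Reporter mRNA measured by RT-PCR and capillary electrophoresis; gain of signal fitted versus DMSO.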

Measured: AC50

O=P(OC(CCl)CCl)(OC(CCl)CCl)OC(CCl)CCl
active: [1] 26 µM | [7] 78.6 µM | [8] 25.8 µM | [9] 0.447 µM
inactive: all other assays above

Reference: PubChem BioAssay (EPA / NIEHS)
